An excerpt weighted towards active compounds, which were near 2.1% of everything screened.
Abeta yeast res – qHTS for compounds that reverse cellular toxicity of Amyloid beta (A-beta) peptide in yeast: Primary Screen; yeast expressing A-beta42, growth rescue, OD600, 48 h; response scale: 0% DMSO, 100% iron-clioquinol control; hit rate 0.063% among 410,000; Potency, µM (series often up to 46.1 µM), actives largely listed as activators; further: nearly all actives have a fitted effect of over 55% in size
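Yeast growth medium received pinned compounds, then yeast cells expressing toxic A-beta were added; plates incubated at 30 C for 48 hr. Growth read as absorbance at 600 nm, normalized to DMSO and equimolar FeCl3 plus clioquinol controls.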
aSyn rescue – qHTS of alpha-syn Inhibitors. hit rate 0.14% among 370,000. Potency, µM (titrated, usually from 46.1 µM), inactives show at the top dose growth rescue (activation), hits mostly activators. Yeast expressing alpha-synuclein, growth rescue, BacTiter-Glo, 24 h; further: % of control where 0% means no effect; nearly all actives have a fitted effect of over 65% in size
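Galactose-induced alpha-syn yeast (OD600=0.02, raffinose-pregrown) + pinned cpd, 24 hr, 30 deg C; growth by BacTiter-Glo luminescence. Growth restoration scores as activation.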
TDP-43 yeast inh – qHTS of TDP-43 Inhibitors. TDP-43 expressing yeast growth rescue, BacTiter-Glo, 24 h. hit rate 1.8% among 410,000. Potency, µM (highest dose often 46.1 µM), for inactives: at the highest dose growth rescue (activation), most hits filed as activators. AID 652104, 2013; further: % of control where 0% means no effect; nearly all actives have a fitted effect of over 50% in size
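Yeast cells expressing TDP-43 under galactose induction are exposed to compounds for 24 hr at 30 deg C. BacTiter-Glo luminescence measures growth, so protective compounds score as activators.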
FUS yeast rescue – qHTS for Suppressors of FUS Proteinopathy: Primary screen using FUS-linked yeast assay | hit rate 0.24% among 390,000 | Potency, µM (series often up to 76.6 µM), actives largely listed as activators | S. cerevisiae FUS-expressing, growth rescue, OD600, 24 h;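 further: plate controls were DMSO vehicle for no effect and reference control for full effect; nearly all actives have a fitted effect of over 55% in size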
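Cultures pregrown in 2.5% raffinose medium are shifted to minimal medium containing 2% galactose to express toxic FUS. Compounds are tested at several concentrations. After 24hr at 30C, growth is quantified at 600 nm absorbance.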
TSG101-PTAP inh – qHTS Assay for Iinhibitors of HIV-1 Budding by Blocking the Interaction of PTAP/TSG101; Fluorescence polarization, FITC-PTAP peptide / Tsg101 binding; 340,000 tested, under 10 active; Potency, µM (top dose mostly 115 µM), inactives show at the highest dose activity change, negative = inhibition, most hits filed as inhibitors; AID 493005, 2010; Tumor susceptibility gene 101 protein (Homo sapiens), Q99816; active means well fitted inhibition curve with a large enough effect in the main read-out, with a control signal flat, not every such curve was filed as active; inconclusive means small, poorly fitted or top-dose-only effect, or effect the other way, or a change in a side signal; inactive means no such curve, though single readings can be large or run the other way; further: % of control where 0% means no effect
Target sequence (Q99816 whole entry, looked up): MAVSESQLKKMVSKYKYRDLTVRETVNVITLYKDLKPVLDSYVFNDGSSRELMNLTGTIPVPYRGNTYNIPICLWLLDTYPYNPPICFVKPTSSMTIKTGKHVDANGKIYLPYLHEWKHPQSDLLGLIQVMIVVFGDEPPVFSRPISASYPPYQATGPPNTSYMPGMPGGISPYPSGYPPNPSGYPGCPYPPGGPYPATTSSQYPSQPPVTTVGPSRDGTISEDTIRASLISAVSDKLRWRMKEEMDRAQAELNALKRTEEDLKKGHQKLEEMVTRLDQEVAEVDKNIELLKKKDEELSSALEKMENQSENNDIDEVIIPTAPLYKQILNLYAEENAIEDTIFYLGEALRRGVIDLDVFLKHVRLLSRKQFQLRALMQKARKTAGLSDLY
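Steps: Tsg101 binding domain dispensed (10 uM final), compounds pinned in DMSO, FITC-labeled PTAP-motif peptide added (50 nM final); after 20 min binding at room temperature, polarization measured.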
The depositor's hits bear a star; i = inactive; ? = inconclusive; . = no result given; [ ] = another dose, or the depositor's remark. Unless noted, the call rests on the fitted dose curve; in most records, active means well fitted curve in the direction sought with a large enough effect; inconclusive means small, poorly fitted or top-dose-only effect, or another doubt; inactive means no such curve, though single readings can be large; an effect the other way counts as inactive or inconclusive. Potency means the concentration at half of the fitted maximal effect.

SMILES	Abeta yeast res	aSyn rescue	TDP-43 yeast inh	FUS yeast rescue	TSG101-PTAP inh
C=C1C(=O)[C@]23C[C@H]1CC[C@H]2[C@]1(C)[C@@H](OC(C)=O)CC[C@@](C)(C(=O)OC)[C@H]1C[C@@H]3OC(C)=O	i	17%	18µM*	i	.
CCCCS/C(N)=N/N=C/c1ccccc1O	i	-3%	11µM*	i	-5%
Cc1cccc(OCC(=O)Nc2cc(-c3nc4cc(Cl)ccc4o3)ccc2C)c1	.	-3%	.	.	.
COc1cc(NC(=O)N2CCC(CN3CCCCCC3)CC2)cc(OC)c1OC	i	.	16%	i	.
COc1ccc(CCn2c3c(c(=O)[nH]c2=O)C(NC(=O)c2ccccc2OC)(C(F)(F)F)C(=O)N3)cc1OC (centres undefined)	i	.	11%	i	.
COC(=O)[C@]12C[C@H](CC(=O)NCC3CCCCC3)C(=O)N(Cc3ccc4c(c3)OCO4)C1=C[C@H](C(C)C)O[C@@H]2C1CC1	.	.	.	14µM*	.
O=C(c1cccc(Cl)c1)N1c2ncnn2C2(CCCCC2)[C@@H]2CCCC[C@@H]21	i	.	13µM*	i	.
C1=C(c2ccccc2)Nc2ncnn2C1c1ccccc1 (centres undefined)	i	-3%	20µM*	i	-8%
COc1ccc(NC(=O)CSc2c3c(nc4cc(Cl)ccc24)CCCC3)cc1OC	i	9%	13%	.	-1%
Cc1c(C(=O)OCCOc2ccccc2)[nH]c2c1C(=O)CCC2	?	-6%	22µM*	i	0%
Cc1ccc(NC(=O)COC(=O)C2CCN(c3ccc(C(F)(F)F)cn3)CC2)cc1	?	2%	25µM*	i	-1%
Cc1ccc(C2CN(C)C3(C(=O)Nc4ccccc43)C23COc2ccccc2C3=O)cc1 (centres undefined)	i	3%	3.5µM*	.	-4%
O=C(O)c1ccc(COc2ccc3ccccc3c2/C=C2/NC(=O)N(c3ccccc3)C2=O)cc1	i	-1%	4%	35µM*	-9%
CCOC(=O)c1ccc(NC(=O)c2cn(-c3ccccc3)nc2-c2ccc(OC)c(OC)c2)cc1	i	.	?	25µM*	.
Cc1ccc(NC(=S)NNC(=O)C2CC2c2ccc(C)cc2)cc1 (centres undefined)	?	1%	0%	28µM*	0%
C[C@@H](c1ccccc1)N1C[C@H](COCc2ccccc2)Oc2cc(N3CCC[C@H]3C(N)=O)ccc2S1(=O)=O	i	19%	9%	?	.
CCCC(=O)Nc1nc2ccc(C(=O)OCC)cc2s1	i	2%	4%	i	-3%
COc1cc(NC(=O)CNS(=O)(=O)c2cccs2)cc(OC)c1OC	i	-1%	19%	i	.
CC(C)(C)C1CCc2nc(NC(=O)Cc3cn4ccsc4n3)sc2C1 (centres undefined)	i	9%	16µM*	?	-6%
N#Cc1c(-c2ccc3c(c2)OCO3)csc1N	i	1%	16µM*	i	-7%
O=C1c2ccccc2C(=O)c2c(Nc3ccc(CCO)cc3)ccc(O)c21	i	-16%	-16%	i	-8%
O=[N+]([O-])c1cccc(S(=O)(=O)NCC2CC3CCC2C3)c1 (centres undefined)	i	15%	11µM*	i	-2%
CC1CCc2c(c3ccccc3n2C(=O)CCl)C1 (centres undefined)	i	-13%	2.8µM*	i	-2%
Cc1ccc(Nc2nc(CSc3nnc(-c4ccc(F)cc4)n3C)cs2)cc1	i	-18%	18µM*	.	0%
CN1C(=O)c2ccccc2N(C)C1c1ccccc1Cl (centres undefined)	i	13%	16µM*	i	0%
SMILES	Abeta yeast res	aSyn rescue	TDP-43 yeast inh	FUS yeast rescue	TSG101-PTAP inh
OC(c1ccc(F)cc1)c1nc(-c2ccncc2)cs1 (centres undefined)	i	0%	9%	i	.
Cc1ccc(C)c(NC(=O)c2cnn(-c3cccc(F)c3)c2C2CCN(C(=O)OC(C)(C)C)CC2)c1	i	.	35µM*	?	.
CCOC(=O)c1ccc(N/C=C/C(=O)c2ccccc2)cc1	i	2%	-10%	i	1%
Nc1c(Br)cc(/C=C2\C=Cc3ccccc32)cc1Br	.	-15%	.	.	.
CCOC(=O)C1=C(c2ccccc2)NC(N)=NC1c1ccc(OCc2ccc(C(=O)OC)cc2)cc1 (centres undefined)	i	-8%	-15%	25µM*	-6%
CC(C)NC(=O)N1CC(c2ccccc2)C(c2ccc(Cl)cc2)=N1 (centres undefined)	i	4%	25%	i	-1%
O=C(O)CCCCCN1C(=O)C(O)=C(C(=O)/C=C/c2ccccc2)C1c1ccc2c(c1)OCO2 (centres undefined)	i	-6%	-30%	35µM*	-1%
O=C(c1ccc(Sc2cccc(Cl)c2)c([N+](=O)[O-])c1)N1CCN(c2ccccn2)CC1	5µM*	?	22µM*	i	6%
Cc1ccc(CCNC(=O)c2cn(C)c3ccc(S(=O)(=O)N4CCCCC4)cc3c2=O)cc1	i	.	9%	i	.
O=C(Nc1nc(-c2ccccc2)cs1)c1cccs1	i	-30%	13µM*	i	2%
C1=CN2CC=Cc3cc(/C=C/c4ccnc5ccccc45)cc(c32)C1	.	-21%	.	.	.
CC1(C(=O)NCC2CCCCC2)CCN1C(=O)Cc1ccc(-c2ccccc2)cc1 (centres undefined)	i	20%	20µM*	?	.
O=C(c1ccc(Cl)c([N+](=O)[O-])c1)N1CCN(c2ccccn2)CC1	i	7%	5%	.	-2%
COc1cccc(S(=O)(=O)Nc2noc3ccccc23)c1	i	0%	?	i	-2%
CCc1ccc(CNC(=O)C2CCN(S(=O)(=O)N3CCCCC3)CC2)cc1	i	-4%	19%	i	.
COc1cc(NC(=O)Cc2noc3ccccc23)cc(OC)c1OC	i	.	-2%	i	.
COC(=O)[C@]12C[C@H](CC(=O)N3CCN(C(=O)C4CC4)CC3)C(=O)N(Cc3ccc(Cl)cc3Cl)C1=C[C@H](C(C)C)O[C@@H]2C1CC1	.	.	.	28µM*	.
Cc1oc(-c2ccc(C(=O)N(C)Cc3ccccc3)cc2)nc1CN1CCc2ccccc21	i	-1%	26%	20µM*	.
S=c1[nH]nc(-c2n[nH]c3c2CCC3)n1N=Cc1ccc(Br)s1	.	.	.	i	.
CC(C)CN1C(=O)[C@@]2(CC(=O)N(C)C2c2ccccc2)c2cc(-n3cc(C(C)(C)O)nn3)ccc21 (some centres undefined)	.	.	.	i	.
Cc1nn(Cc2ccc(C(=O)Nc3ccccc3C(F)(F)F)o2)c(C)c1Br	i	.	13µM*	i	-1%
COc1ccc(CCn2c(C)nc3ccccc3c2=O)cc1OC	i	-2%	30%	i	-2%
COc1cccc(-c2sc3ccc(OC)cc3c2-c2ccc(OCCN3CCOCC3)cc2)c1	i	-44%	35µM*	?	-5%
O=C(c1ccc(Cl)cc1)c1cc(-c2ccccn2)c(N2CCOCC2)s1	i	5%	14µM*	i	-6%

Screens (PubChem)
